Data published in PubChem BioAssay (NCI).
Several values for one entry are separate records, joined by “and”; a condition that tells them apart may be missing. Equal entries are not always repeated. The panel holds about 79,000 compounds, 15% with a hit somewhere; the sample as a whole holds those more often. Rule as the data show it: active = growth inhibition above about 70%; inactive = the rest.

Columns and labels:
[1] = NCI Yeast Anticancer Drug Screen. Data for the rad50 strain (AID 155);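 also: 0% = growth of vehicle-only cultures of the same strain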; details: S. cerevisiae rad50 strain growth inhibition, active compounds read high; at 50.0 µM unless noted
Summary of the method: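 Inhibition values express reduced yeast growth in compound-treated cultures relative to vehicle-treated controls.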

[2] = NCI Yeast Anticancer Drug Screen. Data for the mec2-1 strain (AID 157); details: S. cerevisiae mec2-1 strain, active compounds read high; at 50.0 µM unless noted
Summary of the method: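 Cells of the genetically defined mec2-1 yeast strain are incubated with test compound. Inhibition of growth is calculated against vehicle-treated controls.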

[3] = NCI Yeast Anticancer Drug Screen. Data for the sgs1 mgt1 strain (AID 161);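 also: 0% = growth of cultures given vehicle only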; details: S. cerevisiae sgs1 mgt1 strain, active compounds read high; at 50.0 µM unless noted
Summary of the method: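 Test agents were incubated with a DNA-repair-mutant yeast strain. Growth was then read and compared against vehicle-treated controls.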

[4] = NCI Yeast Anticancer Drug Screen. Data for the cln2 rad14 strain (AID 165);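 also: 0% = growth equal to vehicle treated cultures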; details: S. cerevisiae cln2 rad14 strain, active compounds read high; at 50.0 µM unless noted
Summary of the method: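 The screen exposed genetically defined yeast (cln2 rad14) to test compounds and scored growth inhibition relative to vehicle-treated controls.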

[5] = NCI Yeast Anticancer Drug Screen. Data for the bub3 strain (AID 167); details: S. cerevisiae bub3 mutant strain, active compounds read high; at 50.0 µM unless noted
Summary of the method: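 Steps: expose the mutant yeast strain to compound; grow alongside vehicle-treated cultures; measure growth; express inhibition against the vehicle cultures.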

[6] = NCI Yeast Anticancer Drug Screen. Data for the mlh1 rad18 strain (AID 175); details: S. cerevisiae mlh1 rad18 strain growth inhibition, active compounds read high; at 50.0 µM unless noted
Summary of the method: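 Compound-treated yeast growth, normalised to vehicle controls. Strain bears defined DNA repair mutations.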

Measured: growth inhibition

CC(=O)Nc1cc([N+](=O)[O-])cc([N+](=O)[O-])c1O
inactive: [1] -7.5% | [2] -6.95% | [3] -1.6% | [4] -24.8% | [5] -10.8% | [6] 7.2%

CCc1c(CC)c(CC)c(CC)c(CC)c1CC
inactive: [1] -42.3% | [2] -14.7% | [3] -36.4% | [4] -39% | [5] 1.05% | [6] -31.8%

CC(C)OC(=O)Nc1ccc(O)cc1
inactive: [1] 10.8% | [2] -6.7% | [3] -2.45% | [4] -19.4% | [5] -3.45% | [6] -5.7%

CN[C@@H]1[C@H](O)[C@H](NC)[C@H]2O[C@@]3(O)C(=O)C[C@@H](C)O[C@H]3O[C@@H]2[C@H]1O
inactive: [1] 7.35% | [2] -23.1% | [3] -21.9% | [4] 7.45% | [5] -12.6% | [6] -9.1%

COC(=O)[C@]1(c2ccc(N(C)C)cc2OC)C[C@@H]2CCCN(CCc3c1[nH]c1ccccc31)C2
inactive: [1] -5.8% | [2] -4.35% | [3] -11.5% | [4] 18.4% | [5] -0.65% | [6] 21.6%

COC(=O)Nc1ccc(Cc2ccc(NC(=O)OC)cc2)cc1
inactive: [1] 26.1% | [2] 7.35% | [3] 27.5% | [4] 15.7% | [5] 33.5% | [6] 29.6%

COc1ccc(C(=O)CCC2(C)OCCO2)cc1OC
inactive: [1] 27.3% | [2] 5.8% | [3] 18.9% | [4] 8.4% | [5] 21.9% | [6] 17.5%

CN(C)C(=O)Sc1cccc([N+](=O)[O-])c1
inactive: [1] 9.5% | [2] -14.9% | [3] -21.8% | [4] -38.3% | [5] 10.5% | [6] -25.6%

CC1CC(OCCO)CC(C)(C)C1 (stereo not drawn)
inactive: [1] 13% | [2] 0.5% | [3] 6.95% | [4] -8.8% | [5] 14.9% | [6] 7.2%

NC(=O)C(c1ccccc1)C1(O)CCCCC1 (stereo not drawn)
inactive: [1] 7.7% | [2] 5.7% | [3] 9.7% | [4] 6.95% | [5] 3.2% | [6] 11.4%

CCOC(=O)N1CCc2cc(OC)c(OC)cc2C1Cc1ccc(OC)c(OC)c1 (stereo not drawn)
inactive: [1] -2.2% | [2] -8.75% | [3] -7.7% | [4] 12% | [5] 1.95% | [6] -5.5%

Cc1c(=O)n(C)c2ccccc2[n+]1[O-]
inactive: [1] 7.9% | [2] 16.1% | [3] 11.7% | [4] -8.65% | [5] 7.1% | [6] 7.65%

COC(=O)C(=O)C(C(=O)OC)C(=O)C(=O)Nc1ccccc1C(N)=O (stereo not drawn)
inactive: [1] -33.5% | [2] -7.55% | [3] -25.6% | [4] -10.2% | [5] -27.9% | [6] -21.2%

CN1c2ccccc2C2CCCCC21 (stereo not drawn)
inactive: [1] 11.6% | [2] 9.7% | [3] 2.15% | [4] -20.2% | [5] 22.8% | [6] 4.25%

CCOC(=O)C1SC(=Nc2ccccc2)N=C1C (stereo not drawn)
inactive: [1] 11.3% | [2] -11.7% | [3] 28.1% | [4] -4.15% | [5] -19.6% | [6] -4.5%

C(=Nc1ccc(N=Cc2ccco2)cc1)c1ccco1
inactive: [1] 10.8% | [2] 2.3% | [3] 0.5% | [4] -8.1% | [5] -8.5% | [6] 7.35%

O=C(CO)C(O)C(O)C(O)C(O)CO (stereo not drawn)
inactive: [1] 19.2% and -6.1% | [2] 4.7% and 1.6% | [3] 20.3% and 3.4% | [4] -1.1% and -1.05% | [5] 32.5% and -3.2% | [6] 20.9% and 5.8%

COC(=O)C1=Nc2c(C)nn(-c3ccccc3)c2N=C(c2ccc([N+](=O)[O-])cc2)C1
inactive: [1] -18.4% | [2] 0.6% | [3] -0.55% | [4] -67.1% | [5] -34% | [6] 10.3%
